# Assay outcomes as filed in PubChem.
# FMDV inh: High Throughput Screening for Foot and Mouth Disease Virus Antivirals | FMDV antiviral cell-based qHTS | Potency, µM (series often up to 57.9 µM), actives largely listed as inhibitors | actives 1.2% (n = 410,000); calls by dose curve; tested in HEK293T cells; note: read-out not given here; nearly all actives have a fitted effect of over 45% in size
# VACV mCherry inh: qHTS for Stage-Specific Inhibitors of Vaccinia Orthopoxvirus: mCherry Reporter Primary qHTS; actives 0.63% (n = 310,000); Vaccinia virus mCherry reporter infection, fluorescence; Potency, µM (titrated, usually from 36.5 µM), actives largely listed as inhibitors; calls by dose curve; tested in A549 cells; note: nearly all actives have a fitted effect of over 35% in size
# Vaccinia Venus: qHTS for Stage-Specific Inhibitors of Vaccinia Orthopoxvirus: Venus Reporter Primary qHTS; actives 0.46% (n = 330,000); Vaccinia virus Venus reporter expression, fluorescence; AID 720580, 2013; Potency, µM (titrated, usually from 36.5 µM), actives largely listed as inhibitors; calls by dose curve; tested in A549 cells; note: nearly all actives have a fitted effect of over 30% in size
# HCMV inh: qHTS Assay for inhibitors of the human cytomegalovirus (HCMV). HFF cells, HCMV-luciferase reporter, 72 h; active compounds read low. actives 4.5% (n = 410,000). activity change, negative = inhibition, % at 57.5 µM. AID 1259415, 2018; in the data active = activity change below about -60%; inconclusive = no clear call, values can overlap the other calls; inactive = above about -39%
#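 Human foreskin fibroblasts infected with luciferase-reporter HCMV at MOI 1 PFU/cell, compounds at two doses. Luciferase measured 72 h post infection; normalized to buffer-only basal and Salinomycin (10uM) controls.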
# Sm TGR inh: qHTS Assay for the Inhibitors of Schistosoma Mansoni Peroxiredoxins. Schistosoma mansoni thioredoxin glutathione reductase (TGR), Q962Y6. actives 3% (n = 360,000). purified TGR, DTNB reduction, TNB absorbance 405 nm. Potency, µM (doses to about 114 µM), most hits filed as inhibitors; note: nearly all actives have a fitted effect of over 60% in size
#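 First, TGR (20 nM dispensed) and NADPH were mixed with compound. Second, a 15 min room-temperature incubation followed. Third, further NADPH and then DTNB were added to start the reaction. Finally, TNB absorbance was monitored kinetically.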
# HCV inhibitor: qHTS Assay for Inhibitors of Hepatitis C Virus (HCV); Huh7.5.1 HCVcc-Cre infection, luciferase reporter, 44 h; Potency, µM (top dose mostly 41.8 µM), usual class: inhibitors; actives 3.4% (n = 340,000); AID 651820, 2012
#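 Reporter virus HCVcc-Cre (~0.5 moi) infects cells exposed to compound; seeding density 1,000 cells/well with 4 h settling beforehand. Luminescence, 15 sec read, taken 44 h post-infection following a 15 min RT substrate incubation.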
# Hits are given with their value; i = inactive; ? = inconclusive; nt = not tested or not shown; ! = not confirmed by another sample; [ ] = remark or other dose. Shown are actives, neighbours in structure and some others; about 9.3% of the full set was active somewhere. Unless noted, calls come from the whole dose curve; as a rule, active = well fitted curve in the direction sought with a large enough effect; inconclusive = small, poorly fitted or top-dose-only effect, or another doubt; inactive = no such curve, though single readings can be large; an effect the other way counts as inactive or inconclusive.
SMILES,FMDV inh,VACV mCherry inh,Vaccinia Venus,HCMV inh,Sm TGR inh,HCV inhibitor
COc1cc(Br)cc(/C=C/c2ccc3cccc(O)c3n2)c1O,i,nt,nt,i,i,?
O=S(=O)(c1cccs1)N1CCN(CC(O)COC2CCCc3ccccc32)CC1 (configuration not stated),?,i,i,i,i,i
O=C(COc1ccc(F)cc1Cl)Nc1nc(-c2ccccn2)cs1,nt,nt,nt,-81.6,i,?
O=C(Nc1cccc(Cl)c1)Nc1cccc(Cl)c1,i,?,?,?,i,i
COC(=O)c1ccc(OCC(=O)c2ccc(O)cc2O)cc1,i,nt,nt,-61,i,i
COc1ccc(C2=Nn3c(nnc3-c3ccccc3F)SC2)cc1OC1CCCC1,i,nt,nt,-75,nt,nt
Cn1nc(CC(=O)NC2CCCCCC2)c2ccccc2c1=O,?,i,i,-72.2,i,3.16µM
O=C(CCC1N=C2c3ccccc3N=C(SCC(=O)Nc3ccccc3F)N2C1=O)NCc1cccs1 (configuration not stated),i,i,i,i,i,nt
COc1ccc(S(=O)(=O)N2CCCCCC2)cc1NC(=O)c1ccccc1,i,i,i,i,i,i
CCOc1cc(Br)cc(/C=N/NC(=O)c2cccnc2)c1O,?,7.08µM,?,i,i,?
CC(NC(=O)/C(C#N)=C/c1ccc(Cl)c([N+](=O)[O-])c1)c1ccccc1 (configuration not stated),32µM,nt,nt,-100,?,35µM
Cn1c(=O)c2c(-c3ccccc3Cl)n(-c3cc(Cl)ccc3O)cc2n(C)c1=O,i,i,i,i,12.6µM,nt
CCC1(c2ccc(Cl)cc2)NC(=O)N(CC(=O)NCc2ccc(F)cc2)C1=O (configuration not stated),i,i,i,i,i,i
O=C(Oc1ccccc1N1C(=O)C2CCCCC2C1=O)c1ccc(Cl)cc1 (configuration not stated),i,nt,nt,-108,i,i
COc1ccc(-c2csc(NC(C)c3nc4cc(C(F)(F)F)ccc4n3CCOCCO)n2)cc1 (configuration not stated),?,?,?,i,nt,8.91µM
CC(C)(C)NC(=O)C(=O)NNC(=O)COc1ccccc1,i,i,i,i,i,i
CC(C)(C)NC(=O)C12CCC(C)(c3nc4ccccc4nc31)C2(C)C (configuration not stated),i,nt,nt,-94.1,i,i
CC[C@]12c3[nH]c4cc(-c5ccco5)ccc4c3CCN1C(=O)[C@@H](CC(=O)NCc1cccc(C(F)(F)F)c1)C[C@@H]2C(=O)N1CCN(C(=O)c2ccco2)CC1,?,13µM,?,i,nt,?
CN1/C(=C\C(=O)c2ccco2)C(C)(C)c2ccccc21,?,i,i,-71,45µM,11µM
Cc1cc(C)n(Cc2ccc(NC(=O)c3nn(C)cc3[N+](=O)[O-])cc2)n1,i,?,i,-100.6,i,?
CCOC(=O)n1c(=O)oc2cc(S(=O)(=O)N3CCCCC3)ccc21,i,nt,nt,i,i,i
O=C(/C=C/c1ccco1)N1CCC(Cc2ccccc2)CC1,i,i,i,i,20µM,i
COc1ccc(CNC(=O)c2cc(C3CC3)nc3c2cnn3C(C)C)cc1,i,nt,nt,i,i,2.2µM
COc1ccc(N2CCN(Cc3nc(N)nc(Nc4ccc(C)c(Cl)c4)n3)CC2)cc1,?,nt,nt,i,i,10µM
C=CCN1c2ccccc2[C@]23C[C@@H](C(=O)OC)N(C(=O)c4ccc(Br)cc4)C2=NC(C(=O)OC)=C(C(=O)OC)[C@H]13,?,?,?,i,i,i
SMILES,FMDV inh,VACV mCherry inh,Vaccinia Venus,HCMV inh,Sm TGR inh,HCV inhibitor
O=C(Nc1ccc(-c2nc3ccccc3s2)cc1)C1=COCCO1,10µM,i,i,i,i,i
CCN(CC)C(=O)c1nc[nH]c1C(=O)N1CCN(C(=O)OC(C)(C)C)CC1,i,i,i,i,i,?
COc1ccc(C(C(=O)NCC2CCCO2)N(Cc2ccc(F)cc2)C(=O)CNC(=O)c2ccco2)cc1OC (configuration not stated),i,i,i,i,i,i
Cc1cccn2c(=O)c3cc(C(=O)NCCN4CCOCC4)c(=N)n(CCc4ccccc4)c3nc12,i,i,i,-84.7,i,?
c1ccc(C2=Nn3c(nnc3-c3cccnc3)SC2)cc1,i,nt,nt,i,i,i
CCOc1ncccc1C(=O)OCC(=O)Nc1cc(S(=O)(=O)N(CC)CC)ccc1C,i,i,i,i,i,i
Cc1ccc(S(=O)(=O)c2nnn3c2nc(NCc2ccc(F)cc2)c2sccc23)cc1,i,?,?,i,i,nt
CCCC[C@@H](CNC)NC[C@H](Cc1ccc(O)cc1)NCCc1ccc(OCC)cc1,i,?,13µM,-85,i,?
COc1ccc(CCN(C)Cc2ccc(OC)c(OCc3ccccc3)c2)cc1OC,i,nt,nt,i,i,i
Cc1ccc(C(c2cccc(Br)c2)c2c(C)[nH]c3ccccc23)s1 (configuration not stated),i,i,i[7.34 µM],i,25.1µM,nt
COCCn1c(C)cc(O)c(C(c2ccccc2Cl)N2CCCCC2)c1=O (configuration not stated),i,i,i,i,28µM,nt
Cn1nc(CC(=O)NCc2ccc(C(F)(F)F)cc2)c2ccccc2c1=O,15.8µM,nt,nt,i,i,?
CCN(c1ccccc1)S(=O)(=O)c1nnc(NC(=O)c2ccccc2)s1,i,i,i,i,i,nt
COc1ccc(N/C=C(\C=C\C#N)S(=O)(=O)c2ccccc2)cc1,?,nt,nt,i,6.31µM,i
C/C(=N\NC(=O)c1ccccc1OCc1ccc(F)cc1)c1ccccn1,i,nt,nt,-101.9,i,2.82µM
COc1cccc(-n2c(SCC(N)=O)nnc2-c2ccco2)c1,i,i,i,i,i,i
O=C(Cc1c(F)cccc1Cl)NCCc1c[nH]c2ccccc12,i,i,i,i,i,i
COc1ccccc1NC(=O)CN1C(=O)C2(SCC(=O)N2c2ccc(C)c(C)c2)c2ccccc21 (configuration not stated),?,i,i,-71.9,i,nt
COc1ccc(/C=N/NC(=O)c2cccnc2)cc1CSc1ccccn1,i,i,i,?,i,i
O=S(=O)(NCc1ccc2c(c1)OCO2)c1ccccc1F,i,i,i,i,i,i
COc1ccccc1NC(=O)Cc1noc(CSc2cccc[n+]2[O-])n1,i,nt,i,i,i,i
Cc1ccc(CNC(=O)C(=O)NCCCn2ccnc2)cc1,i,i,i,-67,nt,i
Cc1oc2c(c1C(=O)Nc1cccc(Br)c1)C1=NCCN1C=N2,i,?,?,i,i,nt
COc1cccc(CNC(=O)N[C@@H](C)C(=O)O)c1,i,nt,nt,i,i,i
CCOC(=O)C(CC)Sc1ccc2nnc(CCNS(=O)(=O)c3ccccc3)n2n1 (configuration not stated),i,i,i,-103,i,i
CCN(Cc1ccccc1)C(=O)CCNS(=O)(=O)c1ccc2c(c1)CC(C)N2C(C)=O (configuration not stated),i,i,i,-71.8!,i,?
N#Cc1c(N)n(CCc2ccc(F)cc2)c2nc3ccccc3nc12,i,nt,i,-68.9,i,i
